Compound activity as filed in PubChem.
This is a sample that favours compounds with a hit; in the whole collection about 9.2% have one here.
ELG1 DNA repair: qHTS screen for small molecules that inhibit ELG1-dependent DNA repair in human embryonic kidney (HEK293T) cells expressing luciferase-tagged ELG1 | 2.3% of 330,000 active | HEK293T ELG1-luciferase reporter, luminescence, 16 h; DNA damage induced by 5-fluorouridine | AID 504467, 2011 | Potency, µM (titrated, usually from 46.1 µM), without a hit: at the highest dose activity change, negative = inhibition, usual class: inhibitors; note: % is set by controls: 0 for no effect and ±100 for the full control effect; nearly all actives have a fitted effect of over 55% in size
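Step one: seed 2,000 cells per well. Step two: pin-transfer compound or DMSO alongside 5-fluorouridine. Step three: incubate 16 hr, 37 °C, 5% CO2. Step four: add ONE-Glo, wait 30 min, read luminescence.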
Rab9 promoter act: qHTS Assay for Rab9 Promoter Activators; Huh7 Rab9 promoter-luciferase reporter, luminescence, 24 h; Potency, µM (doses to about 9.22 µM), without a hit: at the highest dose activation, negative = inhibition, actives largely listed as activators; 2.8% of 320,000 active; AID 485297, 2010; note: % of control where 0% means no effect; nearly all actives have a fitted effect of over 60% in size
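Promoter activation is measured as luciferase luminescence in Huh7 cells stably transfected with a Rab9 promoter–luciferase construct, following 24 h compound exposure at 37 °C and 10 min reagent incubation at ambient temperature.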
ELG1 genotoxic: qHTS screen for small molecules that induce genotoxicity in human embryonic kidney (HEK293T) cells expressing luciferase-tagged ELG1; HEK293T ELG1-luciferase reporter, luminescence, 16 h; Potency, µM (doses to about 46 µM), inactives show top-dose activity change, positive = activation, usual class: activators; 1.3% of 330,000 active; note: % of control where 0% means no effect; nearly all actives have a fitted effect of over 60% in size
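Quantitative HTS format in 1536-well plates. HEK293T ELG1-luciferase reporter cells receive test compound and are incubated 16 hr at 37 °C, 5% CO2; ONE-Glo added, 30 min room temperature, then luminescence read.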
FLuc counter: qHTS profiling assay for firefly luciferase inhibitor/activator using purifed enzyme and Km concentrations of substrates (counterscreen for miR-21 project). Luciferin 4-monooxygenase (Photinus pyralis), P08659. purified FLuc, Km substrates, luminescence inhibition. Potency, µM (series often up to 57.5 µM), inactives show at the highest dose activity change, negative = inhibition, hits mostly inhibitors. 6.9% of 360,000 active. AID 588342, 2011;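 note: plate controls were vehicle for no effect and reference inhibitor for full effect; nearly all actives have a fitted effect of over 55% in size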
Target sequence (P08659 whole entry, looked up): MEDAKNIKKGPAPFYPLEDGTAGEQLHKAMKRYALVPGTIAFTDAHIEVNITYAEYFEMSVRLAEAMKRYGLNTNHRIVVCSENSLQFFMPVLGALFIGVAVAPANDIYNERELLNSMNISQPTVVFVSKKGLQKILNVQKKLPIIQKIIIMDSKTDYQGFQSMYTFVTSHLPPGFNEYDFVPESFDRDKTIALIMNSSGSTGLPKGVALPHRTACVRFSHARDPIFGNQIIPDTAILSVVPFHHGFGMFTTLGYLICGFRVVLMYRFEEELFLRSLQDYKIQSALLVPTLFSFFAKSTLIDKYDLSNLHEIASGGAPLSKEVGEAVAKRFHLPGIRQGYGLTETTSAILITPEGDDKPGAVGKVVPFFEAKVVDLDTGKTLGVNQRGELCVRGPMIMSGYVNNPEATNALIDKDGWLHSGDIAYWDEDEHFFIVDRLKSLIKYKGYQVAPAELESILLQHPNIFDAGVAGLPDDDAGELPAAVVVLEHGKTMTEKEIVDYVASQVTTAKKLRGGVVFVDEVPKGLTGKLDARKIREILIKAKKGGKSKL
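Purified P. pyralis luciferase (10nM final) with 10uM D-luciferin and 10uM ATP (Km levels) in 50mM Tris acetate pH 7.5, 10mM Mg acetate, 0.01% Tween-20, 0.05% BSA; qHTS 6-point titration, ~60 µM downward; luminescence read.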
NPC1 promoter act: qHTS Assay for NPC1 Promoter Activators | AID 485313, 2010 | Huh7 NPC1 promoter luciferase reporter, 24 h | 2.4% of 320,000 active | Potency, µM (titrated, usually from 9.22 µM), for the others: at the top dose activation, actives largely listed as activators; note: % of control where 0% means no effect; nearly all actives have a fitted effect of over 60% in size
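Huh7 cells stably carrying NPC1 promoter–luciferase, plated in Opti-MEM with 10% FBS for 2 h, were exposed to compound in DMSO for 24 h at 37 °C; luciferase reagent was added for 10 min and luminescence read.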
SMN2 splice enh: qHTS Assay for Enhancers of SMN2 Splice Variant Expression; HEK293 SMN2-luciferase splicing reporter, luminescence, 30-36 h; Potency, µM (doses to about 46.1 µM), for the others: at the highest dose activity change, positive = activation, usual class: activators; 2.8% of 210,000 active; AID 1458, 2008; note: % of control where 0% means no effect; nearly all actives have a fitted effect of over 55% in size
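HEK293 cells carry an SMN2 […]–luciferase reporter in which exon 7 inclusion puts luciferase in frame. Cells were plated 10-12 h before compound addition, then incubated 30-36 h at 37C. ONE-Glo luminescence was read; sodium butyrate at 4.5 mM final served as control.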
* hit, by the source's call; [ ] = dose if it differs, or a comment. Calls come from the whole dose curve; as a rule, active = well fitted curve in the direction sought with a large enough effect; inconclusive = small, poorly fitted or top-dose-only effect, or another doubt; inactive = no such curve, though single readings can be large; an effect the other way counts as inactive or inconclusive. Potency is the fitted concentration of half-maximal effect.

`CC(=O)N1CC(C)Sc2ccc(S(=O)(=O)NCCc3cccc(C)c3)cc21` (stereo not given) gave ELG1 DNA repair -9.1%, Rab9 promoter act -3.2%, ELG1 genotoxic -4.0%, FLuc counter 6.1% and NPC1 promoter act -4.4%.
`CN1c2ccc(Cl)cc2C(=O)NC1c1ccc([N+](=O)[O-])s1` (stereo not given) gave ELG1 DNA repair 20.6µM*, Rab9 promoter act -4.4%, ELG1 genotoxic -5.5%, FLuc counter 2.7% and NPC1 promoter act -2.4%.
For CCCCC(=O)Nc1cccc(C(=O)N/N=C/c2ccc(OC)cc2OC)c1 the results were ELG1 DNA repair -19.0%, Rab9 promoter act 1.2%, ELG1 genotoxic 0.3%, FLuc counter 16.9µM*, NPC1 promoter act -0.9% and SMN2 splice enh -18.2%.
For COc1ccc(NC(=O)c2cc3ccc4c5ccccc5[nH]c4c3cc2O)cc1 the results were ELG1 DNA repair 0.0%, Rab9 promoter act -2.3%, ELG1 genotoxic 4.6%, FLuc counter 5.1% and NPC1 promoter act -5.8%.
For N#Cc1ccsc1NC(=O)CCc1ccccc1 the results were ELG1 DNA repair inconclusive, Rab9 promoter act inconclusive, ELG1 genotoxic inconclusive, FLuc counter 15.1µM*, NPC1 promoter act -0.4% and SMN2 splice enh 12.6µM*.
For Cc1cc(C(=O)Nc2ccccc2)c(C)o1 the results were ELG1 DNA repair inconclusive, Rab9 promoter act -2.3%, ELG1 genotoxic inconclusive, FLuc counter inconclusive, NPC1 promoter act -2.5% and SMN2 splice enh -15.7%.
Screening COc1ccccc1NC(=O)CSC1=Nc2ccccc2C2=NC(CCC(=O)NCc3ccco3)C(=O)N12 (stereo not given) returned FLuc counter 1.0%.
`CCOC(=O)c1cc(-c2ccc(OC(F)F)cc2)nc2nc(SC)[nH]c(=O)c12` gave ELG1 DNA repair inconclusive, Rab9 promoter act -3.7%, ELG1 genotoxic -4.3%, FLuc counter 6.01µM* and NPC1 promoter act 1.1%.
`CCOc1ccc(OCC)c(NC(=O)CN(C)S(=O)(=O)c2ccc3[nH]c(=O)oc3c2)c1` gave FLuc counter -4.9%.
`C/C(=N/Nc1ccccc1C(=O)O)c1cccs1` gave ELG1 DNA repair inconclusive, Rab9 promoter act 3.55µM*, ELG1 genotoxic inconclusive, FLuc counter 19µM* and NPC1 promoter act inconclusive.
`CCOC(=O)c1c(C)c(-c2ccccc2)n(CC(=O)NC2CCCCCC2)c1C` gave FLuc counter -18.5% and SMN2 splice enh 16.0%.
`COc1ccc(N(CC(=O)NCCSc2ccc(C)cc2)S(=O)(=O)c2ccccc2)c(OC)c1` gave ELG1 DNA repair inconclusive, Rab9 promoter act -5.1%, ELG1 genotoxic -19.7%, FLuc counter 2.4% and NPC1 promoter act 2.6%.
`Cc1ccc2nc(NC(=O)CCNS(=O)(=O)c3ccc(Br)s3)sc2c1` gave ELG1 DNA repair -17.5%, Rab9 promoter act 4.0%, ELG1 genotoxic -3.7%, FLuc counter 19µM*, NPC1 promoter act 1.2% and SMN2 splice enh -11.0%.
For CN(C)c1ccc(C(=O)Nc2cccc(S(=O)(=O)NC3=NCCCCC3)c2)cc1 the results were ELG1 DNA repair inconclusive, Rab9 promoter act 26.0%, ELG1 genotoxic 8.9% and NPC1 promoter act 17.1%.
Screening O=C(Oc1ccc(-c2ccccc2)cc1)N1CCCCC1 returned FLuc counter 8.49µM* and SMN2 splice enh inconclusive.
Screening CCc1nc(SC)ncc1C(=O)N1CCN(c2cc(C)ccc2C)CC1 returned FLuc counter 23.2%.
Screening CCCCS(=O)(=O)N1CCc2nc(-c3ccccc3)c3c(c2C1)CO[C@@H](C)C3 returned SMN2 splice enh -3.3%[9.22 µM].
Screening COc1ccccc1C(=O)NCC(c1ccc(N(C)C)cc1)N1CCc2ccccc21 (stereo not given) returned FLuc counter 2.7%.
Screening COc1cccc(NC(=O)Cc2ccccc2)c1 returned ELG1 DNA repair inconclusive, Rab9 promoter act 1.8%, ELG1 genotoxic 11.5%, FLuc counter -19.2%, NPC1 promoter act 10.8% and SMN2 splice enh -17.7%.
Screening Cc1cc(-c2ccccc2)nc(N/N=C/c2ccc(O)cc2)n1 returned ELG1 DNA repair -4.3%, Rab9 promoter act -0.5%, ELG1 genotoxic -2.3%, FLuc counter 1.51µM* and NPC1 promoter act 11.7%.
`Cc1cccc(C)c1NC(=O)Nc1ccc2c(c1)OCO2` gave ELG1 DNA repair 14.5%, Rab9 promoter act -7.0%, ELG1 genotoxic 8.4%, FLuc counter 3.7%, NPC1 promoter act 3.1% and SMN2 splice enh -35.2%.
Screening CCCCCCCC(=O)NC1=NC(=O)C(C)(C)S1 returned ELG1 DNA repair inconclusive, Rab9 promoter act -4.0%, ELG1 genotoxic 0.6%, FLuc counter 3.0% and NPC1 promoter act 1.3%.
`CCc1ccc(NC(=O)c2ccc(F)c(S(=O)(=O)N3CCC4(CC3)OCCO4)c2)cc1` gave FLuc counter -13.0%.
`CCOc1ccc(-n2c(-c3ccccc3)c(C)n3c4c(=O)n(C)c(=O)n(C)c4nc23)cc1` gave FLuc counter 2.3% and SMN2 splice enh -2.8%.
Screening CCOc1ccc(N2Cc3ncccc3C2=O)cc1 returned ELG1 DNA repair inconclusive, Rab9 promoter act 2.51µM*, ELG1 genotoxic inconclusive, FLuc counter 13.5µM*, NPC1 promoter act 3.16µM* and SMN2 splice enh 10µM*.
